From PubChem BioAssay
Active and inactive are the calls of the source. Unless noted, no rule for the calls is given here.

Legend:
[1] = system: Wnt5a (protein binding on small-molecule microarray); assay: small molecules binding Wnt5a protein – biophysical, small-molecule microarray, 635/667 nm fluorescence, primary screen (AID 1142); details: 635 nm fluorescence, higher = more signal;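 also: fluorescence read at 667 nm with signal to noise per printed feature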
[2] = ATP-based viability of Huh7 replicon cells – cell-based, CellTiter-Glo luminescence, basal, 48 h, cytotoxicity control for HCV replication inhibitor project, primary screen (AID 1143); details: higher = more signal, called active from +8 up or from −8 down;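 also: Huh7 hepatoma cells carrying a hepatitis C replication reporter with no stimulus; test concentration not given here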
[3] = Pseudomonas biofilm growth suppression – PAO1 strain, BacTiter-Glo luminescence, LB-PBS, primary screen (AID 1144); details: P. aeruginosa PAO1 biofilm, 12 h, higher = more signal
[4] = basal CRE-LacZ reporter activity in PC12 – cell-based, unstimulated, primary screen (AID 1145); details: no forskolin, luminescence, 4.5 h, higher = more signal, called active from +8 up or from −8 down
[5] = forskolin-driven CRE-LacZ activity in PC12 – cell-based, CRE-LacZ reporter, forskolin-stimulated, primary screen (AID 1146); details: luminescence, 4.5 h, higher = more signal, called active from +8 up or from −8 down;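 also: PC12 cells with 6xCRE LacZ reporter stimulated by forskolin 10 µM; beta-galactosidase reporter signal reflecting CREB driven transcription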
[6] = biological target: Streptavidin (Streptomyces avidinii) (UniProt P22629); assay: compounds binding control protein streptavidin – biophysical, small-molecule microarray, 635/667 nm fluorescence, artefact control for SMM compound annotation, primary screen (AID 1147); details: higher = more signal;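 also: signal reflects streptavidin binding to arrayed compounds as a control protein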
[7] = probe aInhba binding on compound microarray – biochemical, small-molecule microarray, 635/667 nm fluorescence, primary screen (AID 1148); details: higher = more signal;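 also: score merges 667nm spot fluorescence with signal-to-noise for antibody binding to printed compounds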
Torsin-1A (Homo sapiens) [8] = biological target: Torsin-1A (Homo sapiens) (UniProt O14656); assay: TOR1A wild-type binding on microarray – cell lysate, small-molecule microarray, lysate, 635/667 nm, primary screen (AID 1149); details: COS7 hTOR1A-WT lysate, 635 nm fluorescence, higher = more signal
Torsin-1A (Homo sapiens) [9] = biological target: Torsin-1A (Homo sapiens) (UniProt O14656); assay: torsin A mutant lysate binding on microarrays – cell lysate, small-molecule microarray, COS7 lysate, 635/667 nm fluorescence, primary screen (AID 1150); details: COS7 hTOR1A mutant lysate, 635 nm fluorescence, higher = more signal;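 also: score pools 667 nm emission and signal to noise measuring lysate protein binding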
[10] = system: Sonic hedgehog protein (Shh); assay: Sonic hedgehog microarray binding compounds – biochemical, small-molecule microarray, 635/667 nm fluorescence, primary screen (AID 1151); details: 635 nm fluorescence, higher = more signal;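 also: Shh protein binding to compounds spotted on small-molecule microarray slides; score combines spot fluorescence intensity with signal-to-noise across triplicate slides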
[11] = optical density shifts of acrAB sulA E. coli – strain DRC41, OD650, 48 h, E. coli filamentation inducer project, primary screen (AID 1152); details: higher = more signal, called active from +8 up or from −8 down;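 also: E. coli MC1000 strain DRC41 lacking acrAB efflux pump and sulA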
[12] = probe aLefty1 binding on compound microarray – biochemical, small-molecule microarray, 635/667 nm fluorescence, primary screen (AID 1153); details: higher = more signal;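 also: score merges spot fluorescence with signal-to-noise ratio from the scanned slide images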
[13] = plasmodial surface anion channel blockers, osmotic lysis – cell-based, P. falciparum Indochina, OD700, 1 h, primary screen (AID 1154); details: P. falciparum Indochina infected RBC osmotic lysis, higher = more signal, called active from +8 up or from −8 down
[14] = plasmodial surface anion channel blockers, osmotic lysis – cell-based, P. falciparum Indochina, OD700, 2 h, primary screen (AID 1155);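 also: lysis reports solute entry through the parasite surface anion channel PSAC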; details: P. falciparum Indochina infected erythrocytes, higher = more signal, called active from +8 up or from −8 down
[15] = changes in parasitized red cell lysis, either direction – P. falciparum Indochina, OD700, 3 h, PSAC antagonist project, primary screen (AID 1156); details: P. falciparum-infected erythrocytes, osmotic lysis, higher = more signal, called active from +8 up or from −8 down
[16] = plasmodial surface anion channel blockers, osmotic lysis – cell-based, P. falciparum Indochina, OD700, 18 h, primary screen (AID 1157); details: P. falciparum Indochina infected erythrocytes, osmotic lysis OD700, 18 h; higher = more signal, called active from +8 up or from −8 down
[17] = S6 kinase pathway phospho-S6 level changes – cell-based, A549, cytoblot, luminescence, serum-stimulated, primary screen (AID 1158); details: 5 h, higher = more signal;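 also: serum-stimulated A549 lung adenocarcinoma cells; signal is phosphorylated S6 detected by cytoblot immunostaining with HRP secondary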
[18] = biological target: NADPH oxidase 2 (Homo sapiens) (UniProt P04839); assay: compounds shifting NOX2 Amplex Red fluorescence – cell-based, HEK293-NOX2, PMA-stimulated, NOX inhibitor project, primary screen (AID 1159); details: 45 min, higher = more signal, called active from +8 up or from −8 down; also: test concentration not given here
[19] = biological target: NADPH oxidase 4 (Homo sapiens) (UniProt Q9NPH5); assay: compounds shifting NOX4 Amplex Red fluorescence – cell-based, HEK293-NOX4, tetracycline-induced, NOX inhibitor project, primary screen (AID 1160); details: HEK293-NOX4, Amplex Red H2O2 fluorescence, 45 min; higher = more signal, called active from +8 up or from −8 down
[20] = biological target: NADPH oxidase 5 (Homo sapiens) (UniProt Q96PH1); assay: compounds shifting NOX5 Amplex Red fluorescence – cell-based, HEK293-NOX5, NOX inhibitor project, primary screen (AID 1161); details: HEK293-NOX5, ionomycin, 45 min, higher = more signal
Sequence of NADPH oxidase 5 (Homo sapiens) (Q96PH1 whole entry, looked up): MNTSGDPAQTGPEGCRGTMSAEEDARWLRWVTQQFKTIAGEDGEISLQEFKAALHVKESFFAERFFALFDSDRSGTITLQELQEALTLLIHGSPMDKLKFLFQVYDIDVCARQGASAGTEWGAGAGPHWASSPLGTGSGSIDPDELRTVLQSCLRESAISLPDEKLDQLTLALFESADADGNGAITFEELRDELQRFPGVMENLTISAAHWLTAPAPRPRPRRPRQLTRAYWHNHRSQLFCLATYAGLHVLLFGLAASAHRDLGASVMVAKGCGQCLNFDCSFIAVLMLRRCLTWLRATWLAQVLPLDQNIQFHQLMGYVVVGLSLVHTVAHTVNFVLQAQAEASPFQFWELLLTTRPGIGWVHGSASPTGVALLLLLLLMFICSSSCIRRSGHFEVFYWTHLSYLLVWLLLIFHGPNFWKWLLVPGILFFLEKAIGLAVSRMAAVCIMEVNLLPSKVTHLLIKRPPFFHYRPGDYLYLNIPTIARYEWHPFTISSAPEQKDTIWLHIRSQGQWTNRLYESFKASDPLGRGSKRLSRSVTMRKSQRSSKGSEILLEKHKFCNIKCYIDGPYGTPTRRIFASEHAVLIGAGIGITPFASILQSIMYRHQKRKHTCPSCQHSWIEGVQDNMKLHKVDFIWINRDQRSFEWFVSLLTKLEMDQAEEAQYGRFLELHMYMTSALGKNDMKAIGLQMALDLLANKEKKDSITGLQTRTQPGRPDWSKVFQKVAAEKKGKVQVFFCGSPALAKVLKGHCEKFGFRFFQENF

Sequence of Streptavidin (Streptomyces avidinii) (P22629 whole entry, looked up): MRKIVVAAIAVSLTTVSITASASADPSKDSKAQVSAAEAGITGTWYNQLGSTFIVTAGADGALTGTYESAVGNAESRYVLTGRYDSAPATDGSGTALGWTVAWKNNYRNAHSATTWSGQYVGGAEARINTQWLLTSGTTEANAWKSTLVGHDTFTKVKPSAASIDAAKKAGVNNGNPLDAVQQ
Sequence of Torsin-1A (Homo sapiens) (O14656 whole entry, looked up): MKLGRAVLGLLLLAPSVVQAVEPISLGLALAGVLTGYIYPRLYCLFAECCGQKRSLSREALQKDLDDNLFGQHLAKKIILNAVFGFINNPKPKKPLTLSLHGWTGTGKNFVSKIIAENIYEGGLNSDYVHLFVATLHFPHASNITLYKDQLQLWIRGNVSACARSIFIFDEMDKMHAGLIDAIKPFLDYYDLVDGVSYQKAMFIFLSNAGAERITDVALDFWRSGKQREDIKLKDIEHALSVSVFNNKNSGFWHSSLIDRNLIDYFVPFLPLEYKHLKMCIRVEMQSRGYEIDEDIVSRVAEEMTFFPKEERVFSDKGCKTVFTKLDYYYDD
Sequence of NADPH oxidase 2 (Homo sapiens) (P04839 whole entry, looked up): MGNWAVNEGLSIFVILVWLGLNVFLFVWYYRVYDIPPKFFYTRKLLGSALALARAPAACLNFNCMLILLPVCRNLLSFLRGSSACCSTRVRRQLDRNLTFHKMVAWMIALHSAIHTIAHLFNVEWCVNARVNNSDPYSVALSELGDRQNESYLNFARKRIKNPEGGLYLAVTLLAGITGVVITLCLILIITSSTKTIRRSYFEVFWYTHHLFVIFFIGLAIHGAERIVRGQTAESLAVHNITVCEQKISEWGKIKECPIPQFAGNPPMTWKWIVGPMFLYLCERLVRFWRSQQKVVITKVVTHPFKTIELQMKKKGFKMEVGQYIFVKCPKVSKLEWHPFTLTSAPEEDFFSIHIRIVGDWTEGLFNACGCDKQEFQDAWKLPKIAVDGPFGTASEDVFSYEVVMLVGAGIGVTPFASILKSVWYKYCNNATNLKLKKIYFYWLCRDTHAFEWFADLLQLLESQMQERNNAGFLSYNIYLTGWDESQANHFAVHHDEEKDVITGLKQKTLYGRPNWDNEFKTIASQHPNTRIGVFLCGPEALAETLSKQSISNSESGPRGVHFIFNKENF
Sequence of NADPH oxidase 4 (Homo sapiens) (Q9NPH5 whole entry, looked up): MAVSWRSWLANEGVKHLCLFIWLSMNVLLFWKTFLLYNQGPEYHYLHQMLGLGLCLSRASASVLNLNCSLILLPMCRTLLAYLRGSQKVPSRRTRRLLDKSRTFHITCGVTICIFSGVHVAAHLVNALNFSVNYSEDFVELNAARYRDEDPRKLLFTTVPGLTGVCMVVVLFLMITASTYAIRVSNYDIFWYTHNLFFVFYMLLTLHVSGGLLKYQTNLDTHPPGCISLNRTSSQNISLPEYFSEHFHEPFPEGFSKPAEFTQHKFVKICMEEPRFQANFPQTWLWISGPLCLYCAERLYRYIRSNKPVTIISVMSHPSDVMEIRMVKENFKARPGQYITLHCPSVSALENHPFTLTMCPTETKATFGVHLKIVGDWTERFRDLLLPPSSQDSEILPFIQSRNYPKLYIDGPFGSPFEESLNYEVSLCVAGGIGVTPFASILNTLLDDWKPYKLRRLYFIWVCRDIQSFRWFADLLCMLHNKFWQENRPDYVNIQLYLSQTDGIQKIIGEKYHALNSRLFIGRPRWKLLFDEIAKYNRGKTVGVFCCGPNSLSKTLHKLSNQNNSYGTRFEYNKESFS

SMILES | composite z-score [1] | z-score [2] | z-score [3] | z-score [4] | z-score [5] | composite z-score [6] | composite z-score [7] | composite z-score (Torsin-1A (Homo sapiens) [8]) | composite z-score (Torsin-1A (Homo sapiens) [9]) | composite z-score [10] | z-score [11] | composite z-score [12] | z-score [13] | z-score [14] | z-score [15] | z-score [16] | z-score [17] | z-score [18] | z-score [19] | z-score [20]
NCCCCCCNC(=O)[C@@H]1C[C@@H]2C(=O)N[C@@H](CCCCN)C(=O)N2[C@@H]1c1cccc(OCCO)c1 | 0.57 | 0.0957 (inactive) | -0.537 (inactive) | -0.26 (inactive) | -0.119 (inactive) | 0.125 | 0.094 | -0.324 | 1.2 | 1.5 | 0.68 (inactive) | 0.784 | 3.51 (inactive) | 0.289 (inactive) | -0.147 (inactive) | 0.472 (inactive) | -0.447 | 0.937 (inactive) | 1.02 (inactive) | 1.01
COC(=O)[C@@]1(Cc2ccc(OC)cc2)[C@H]2c3cc(C(=O)N(C)C)n(Cc4ccc(Cl)c(C(F)(F)F)c4)c3C[C@H]2CN1C(=O)c1ccccc1 | 0.758 | -2.81 (inactive) | 0.275 (inactive) | 2.87 (inactive) | 2.18 (inactive) | 0.725 | 0.515 | -0.213 | 0.234 | -0.988 | -1.4 (inactive) | 0.357 | 7.57 (inactive) | 1.42 (inactive) | 1.01 (inactive) | 1.21 (inactive) | -0.264 | 1.19 (inactive) | -0.227 (inactive) | 1.57
CC(C)[Si](C#CCCCC#N)(O[C@H](c1ccccc1)c1cn([C@H](CO)Cc2ccccc2)nn1)C(C)C | -0.187 | -0.248 (inactive) | -0.747 (inactive) | -0.463 (inactive) | 1.01 (inactive) | 1.18 | -0.108 | 0.531 | 0.477 | 0.774 | 1.72 (inactive) | -0.187 | 1.31 (inactive) | 0.4 (inactive) | -0.138 (inactive) | 0.0616 (inactive) | -0.013 | -0.777 (inactive) | 0.789 (inactive) | 0.317
C=C(C)c1cc2c(c(CCCCCC)n1)[Si](C(C)C)(C(C)C)OC2 | -0.712 | -0.342 (inactive) | 0.582 (inactive) | 0.367 (inactive) | 0.0246 (inactive) | -1.01 | -0.159 | -1.74 | -1.05 | -0.351 | -0.959 (inactive) | -0.245 | 1.18 (inactive) | 0.7 (inactive) | -0.0223 (inactive) | 0.778 (inactive) | 0.202 | -1.98 (inactive) | -0.933 (inactive) | -2.92
COCCOC(=O)N1C(=O)[C@@]2(c3cc(C#CC4=CCCCC4)ccc31)[C@H](c1ccc(O)cc1)N1[C@H](c3ccccc3)[C@H](c3ccccc3)OC(=O)[C@H]1[C@@H]2C(=O)N1CCN(c2ncccn2)CC1 | -0.299 | 0.498 (inactive) | -0.572 (inactive) | -0.467 (inactive) | -0.0588 (inactive) | -1.34 | -0.152 | -0.692 | -1.27 | -0.589 | -0.202 (inactive) | -0.183 | -0.0088 (inactive) | 0.18 (inactive) | 0.299 (inactive) | 0.0164 (inactive) | -0.229 | 0.347 (inactive) | -0.0204 (inactive) | 0.715
C[C@@H]1ON(c2ccc(C(=O)OC(C)(C)C)cc2)[C@H](c2ccc(O)cc2)[C@H]1C(=O)N1C(=O)OC[C@H]1Cc1ccccc1 | 0.218 | -2.96 (inactive) | 0.133 (inactive) | 1.22 (inactive) | 0.419 (inactive) | 0.922 | -0.0552 | 0.438 | 0.616 | 0.596 | -0.476 (inactive) | 0.119 | 3.71 (inactive) | 0.709 (inactive) | -0.348 (inactive) | 0.87 (inactive) | 0.363 | -0.394 (inactive) | -0.43 (inactive) | -0.209
COc1cc2c(cc1O)C(C)N(Cc1ccc([N+](=O)[O-])o1)CC2 (stereo not given) | 0.322 | 0.143 (inactive) | -0.158 (inactive) | -0.258 (inactive) | 1.6 (inactive) | 0.97 | 0.303 | 0.682 | 0.897 | 0.0196 | -0.984 (inactive) | 0.245 | 18.3 (active) | 2.09 (inactive) | 0.831 (inactive) | 0.424 (inactive) | -0.31 | -4.17 (inactive) | -2.17 (inactive) | -3.28
C=C(COC)/C(=C/C[C@H](OC(C)=O)c1ccc(OCCO)cc1)c1cc(C(=O)OC)ccc1OC | 0.39 | -0.519 (inactive) | -0.339 (inactive) | 13.8 (active) | 0.696 (inactive) | -0.313 | 0.0566 | 2.01 | 0.524 | 1.92 | 1.28 (inactive) | 0.188 | 24.8 (active) | 7.54 (inactive) | 2.08 (inactive) | 1.14 (inactive) | 0.497 | 1.6 (inactive) | 1.03 (inactive) | -1.34
C[C@H]1NC(=O)[C@@]23C(=O)N[C@@H](Cc4ccccc4)C2[C@H](C)[C@@]2(C)O[C@H]2C3/C=C/C/C=C\CNC(=O)[C@H](Cc2ccccc2)NC1=O (stereo not given in full) | 0.0319 | -0.945 (inactive) | -0.773 (inactive) | -0.508 (inactive) | -0.0421 (inactive) | -0.178 | -0.0963 | -0.2 | 0.113 | 1.63 | -0.213 (inactive) | -0.0378 | 0.874 (inactive) | 0.577 (inactive) | 0.395 (inactive) | 0.33 (inactive) | -0.271 | 1.63 (inactive) | -1.2 (inactive) | 0.201
